PubChem BioAssay (NCATS)
Several values for one entry are separate records, joined by “and”; a condition that tells them apart may be missing. Equal entries are not always repeated. Results filed as inconclusive are left out. A number with no mark means an inactive call. Activity calls are given as the source filed them. The call rests on the fitted dose curve; in most records, active means well fitted cell-killing curve with a large enough effect; inconclusive means small, poorly fitted or top-dose-only effect, or effect the other way; inactive means no such curve, though single readings can be large or run the other way.

Columns and labels:
[1] = Viability qHTS for spleen associated tyrosine kinase inhibitor (SYKi) naive MV4-11 cells (AID 1963823); details: MV4-11 AML viability, CellTiter-Glo luminescence, 72 h; series mostly up to 45 µM; further: nearly all actives have a fitted effect of over 40% in size
Procedure, shortened: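 In this viability screen, compounds acted on SYK inhibitor naive MV4-11 cells for three days (72 hr, 37 C). Remaining viable cells were measured by CellTiter-Glo luminescence following a 10 min room-temperature development.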

[2] = Viability qHTS for spleen associated tyrosine kinase inhibitor (SYKi) drug resistant MV4-11 cells (AID 1963824); details: SYKi-resistant MV4-11 viability, CellTiter-Glo, 72 h; series mostly up to 45 µM; further: nearly all actives have a fitted effect of over 35% in size
Procedure, shortened: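 SYK-inhibitor-resistant MV4-11 AML cells were seeded at 500 per well onto compound and cultured 72 hours (37 °C, 5% CO2). CellTiter-Glo was then added, and after 10 min at room temperature, luminescence gave viability.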
Potency means the concentration at half of the fitted maximal effect.

| Structure (SMILES) | viability (% of control) [1] | viability, % of control [2] | Potency [1] | Potency [2] |
| --- | --- | --- | --- | --- |
| CCCCCCCCCCCCC/C=C/[C@@H](O)[C@H](CO)N(C)C | 70.8% [at 4.97 µM] | 82.6% [at 4.97 µM] | – | – |
| O=C(NNc1nc2cc(F)ccc2n2cccc12)c1cnccn1 | – | – | 0.82 µM (active) | 0.731 µM (active) |
| CC(=O)OC/C(=C/C(=O)O)CC[C@@H]1C(C)=CC(=O)[C@@H]2C(C)(C)CCC[C@@]12C | – | – | inactive | inactive |
| O=C1C(Cc2ccc(O)cc2)N2C(=O)CCN(C(=O)NCc3ccccc3)C2CN1Cc1cccc2ccccc12 (stereo not given) | – | – | 1.46 µM (active) | 1.84 µM (active) |
| OCC1=C[C@@H](O)[C@@H]2C=CO[C@@H](O[C@@H]3O[C@H](CO)[C@@H](O)[C@H](O)[C@H]3O)[C@H]12 | – | – | inactive | inactive |
| O=C(/C=C/c1ccccc1)OC[C@H]1O[C@@H](OC(=O)c2cc(O)c(O)c(O)c2)[C@H](O)[C@@H](O)[C@@H]1O | – | – | inactive | inactive |
| C=C1CC[C@@H](O)[C@]2(C)CC[C@H]3C(=C)C(=O)O[C@@H]3[C@@H]12 | – | – | 18.4 µM (active) | 11.6 µM (active) |
| O=C(/C=C/c1ccccc1)OCC1=CC[C@@H]2C(C(=O)O)=CO[C@@H](O[C@@H]3O[C@H](CO)[C@@H](O)[C@H](O)[C@H]3O)[C@H]12 | – | – | inactive | inactive |
| CC(C)COc1ccc(CNC(=O)N(Cc2ccc(F)cc2)C2CCN(C)CC2)cc1 | – | – | 18.4 µM (active) | 13 µM (active) |
| CC(=O)c1c(O)cc2c(c1C)C(=O)CC(O)C2 (stereo not given) | – | – | inactive | inactive |
| COCC1OC(OC(C)(C)C2CCC3(C)C=C(C4CCC5C4(C)CC(O)C4OC(C(C)(C)OC6OC(CO)C(O)C(O)C6NC(C)=O)CCC45C)CCC3O2)C(NC(C)=O)C(O)C1O (stereo not given) | 92.4% [at 9.25 µM] | 108% [at 9.25 µM] | – | – |
| CN(C)CCNC(=O)c1cccn2c(=O)c3cc4ccccc4cc3nc12 | – | – | 0.299 µM (active) | 0.422 µM (active) |
| CC(C)C1=CC2C(CC[C@]2(C)O)[C@](C)(O)CC1 (stereo not given in full) | – | – | inactive | inactive |
| COc1cc(SC)ccc1C(=O)N1CCC(Cc2ccccc2)CC1 | – | – | 23.1 µM (active) | 16.6 µM (active) and 20.6 µM (active) |
| O=C(CCC1CCN(Cc2ccccc2)CC1)c1ccc2c(c1)NCCCC2 | – | – | 23.1 µM (active) | 14.6 µM (active) |
| CN(C)S(=O)(=O)c1ccc2c(c1)/C(=C/c1cc3c([nH]1)CCCC3)C(=O)N2 | – | – | 0.82 µM (active) | 1.64 µM (active) |
| O=C(/C=C/c1ccc(O)c(O)c1)OC[C@H]1O[C@@H](OC2CCCCC2O)[C@H](O)[C@@H](O)[C@@H]1O (stereo not given in full) | – | – | inactive | inactive |
| NC(=O)c1cccc2[nH]c(-c3ccc(C4CCCN4)cc3F)nc12 (stereo not given) | – | – | 13 µM (active) | 16.4 µM (active) |
| C=C1C(=O)O[C@@H]2[C@H]1CC[C@H](C)C(CCC(=O)O)C2(C)O (stereo not given in full) | – | – | 5.8 µM (active) | 2.31 µM (active) |
| Cc1cc(NC(=O)c2cccc(NC(=O)/C=C/CN(C)C)c2)ccc1Nc1nccc(-c2cccnc2)n1 | – | – | 2.06 µM (active) | 2.31 µM (active) |

| Structure (SMILES) | viability (% of control) [1] | viability, % of control [2] | Potency [1] | Potency [2] |
| --- | --- | --- | --- | --- |
| CCN1/C(=C/C(C)=O)Sc2ccc(OC(C)=O)cc21 | – | – | 7.31 µM (active) | 10.3 µM (active) |
| CC(NCCC(c1ccccc1)c1ccccc1)c1ccccc1 (stereo not given) | – | – | 13.3 µM (active) | 10.6 µM (active) |
| C[C@@H]1CCC2C(C)(C)[C@H](O)CC[C@]2(C)[C@@]12Cc1c(O)cc3c(c1O2)CNC3=O (stereo not given in full) | – | – | inactive | inactive |
| CO[C@H]1O[C@@H]2O[C@]3(C)CC[C@H]4[C@H](C)CC[C@@H]([C@H]1C)[C@@]24OO3 | – | – | 1.84 µM (active) | 2.91 µM (active) |
| Nc1ccc(-n2nc(C(F)(F)F)cc2C(F)(F)F)cc1 | – | – | inactive | inactive |
| CC1(C)CCC[C@]2(C)[C@H]3CC(=O)O[C@]3(C)CC[C@@H]12 | – | – | inactive | inactive |
| COc1ccc(N(C(=O)Nc2c(C)cccc2C)c2cc(Nc3ccc(N4CCN(C)CC4)cc3)ncn2)c(OC)c1 | – | – | 2.31 µM (active) | 3.66 µM (active) |
| C=C[C@H]1C(O[C@@H]2O[C@H](CO)[C@@H](O)[C@H](O)[C@H]2O)OC=C2C(=O)N3CCc4c([nH]c5ccccc45)C3CC21 (stereo not given in full) | – | – | inactive | inactive |
| C=C1[C@H]2[C@H](O[C@@H]3O[C@H](COC(=O)/C=C/c4cc(OC)c(O)c(OC)c4)[C@@H](O)[C@H](O)[C@H]3O)OC=C(C(=O)O)[C@H]2C[C@@H]1O | – | – | inactive | inactive |
| Nc1ncnc2c1nc(Cl)n2C1O[C@H](CO)[C@@H](O)[C@H]1O (stereo not given in full) | – | – | 0.366 µM (active) | 0.146 µM (active) |
| C=C1CCC2[C@](C)(CCC[C@@]2(C)C=O)[C@H]1CC/C(C)=C/CO (stereo not given in full) | – | – | 20.6 µM (active) | 20.6 µM (active) |
| CCOc1c2c(c(OCC)c3ccccc13)C(=O)N(c1ccc(CC(=O)NS(=O)(=O)c3ccccc3)cc1)C2 | – | – | inactive | inactive |
| CC(C)(O)C1CCC2(C)C3C(O)C4C(C13)C42CO (stereo not given) | – | – | inactive | inactive |
| COC(=O)[C@@]1(C)CC[C@]2(C(=O)O[C@@H]3O[C@H](CO)[C@@H](O)[C@H](O)[C@H]3O)CC[C@]3(C)C(=CCC4[C@@]5(C)CC[C@H](O[C@@H]6O[C@H](C(=O)O)[C@@H](O)[C@H](O)[C@H]6O)C(C)(C)C5CC[C@]43C)[C@@H]2C1 (stereo not given in full) | 68.6% [at 9.25 µM] | 81.9% [at 9.25 µM] | – | – |
| COc1cc(C(C)=O)ccc1O[C@@H]1O[C@H](CO[C@@H]2O[C@@H](C)[C@H](O)[C@@H](O)[C@H]2O)[C@@H](O)[C@H](O)[C@H]1O | – | – | inactive | inactive |
| Cc1cc(C)nc(NS(=O)(=O)c2ccc(NC(=S)NC(=O)COc3ccc(Br)cc3Cl)cc2)n1 | – | – | inactive | inactive |
| CC(C)C1NC(=O)CNC(=O)C2CCCN2C(=O)C(Cc2c[nH]c3ccccc23)NC(=O)CNC(=O)C(Cc2ccc(O)cc2)NC(=O)CNC1=O (stereo not given) | – | – | inactive | inactive |
| C=C1C(=O)O[C@@H]2/C=C(\CO)CC/C=C(\CO)[C@H](OC(C)=O)C(OC(=O)C(C)CC)C12 (stereo not given in full) | – | – | 5.02 µM (active) | 2.24 µM (active) |
| COc1ccc2[nH]c3c(-c4cccc5ccccc45)nccc3c2c1 | – | – | 0.651 µM (active) | 0.82 µM (active) |
| C[C@@H]1[C@H](O)[C@@H]2OC(=O)C3=C2[C@H](CCC3)[C@@]12C[C@@H](c1ccoc1)OC2=O | – | – | inactive | inactive |

| Structure (SMILES) | viability (% of control) [1] | viability, % of control [2] | Potency [1] | Potency [2] |
| --- | --- | --- | --- | --- |
| CC1(C)CCC[C@@]2(C)C1[C@H](OC(=O)/C=C/C=C/C(=O)O)C=C1COC(=O)[C@@]12O (stereo not given in full) | – | – | inactive | inactive |
| O=C(Nc1ccccc1)N1CCN(c2nc(-c3ccccc3)ns2)CC1 | – | – | 14.6 µM (active) | 16.4 µM (active) |
| COc1cc(C(=O)NC2CCN(C)CC2)c(F)cc1Nc1ncc2c(n1)N(C1CCCC1)CC(F)(F)C(=O)N2C | – | – | 0.0206 µM (active) | 0.0092 µM (active) |
| CC1OC(OC2CCC3(C)C(CCC4(C)C3CC=C3C5CC(C)(C)CCC5(C(=O)OC5OC(CO)C(O)C(O)C5O)CCC34C(=O)O)C2(C)C)C(O)C(O)C1O (stereo not given) | – | – | inactive | inactive |
| CC1(CCOC2OC(CO)C(O)C(O)C2O)CCC23OC2(C1)C(O)CC1C(C)(C(=O)O)CCCC13C (stereo not given) | – | – | inactive | inactive |
| CC(C)(O)C1=CCC23COC(C2)C(O)(C(=O)O)CCC13 (stereo not given) | – | – | inactive | inactive |
| CN1CCN(C(=O)c2ccc(Nc3nccc(-c4cccs4)n3)cc2Cl)CC1 | – | – | 0.731 µM (active) | 2.06 µM (active) |
| CCNC(=O)[C@@H]1CCCN1C(=O)[C@H](CCCN=C(N)N)NC(=O)[C@H](CC(C)C)NC(=O)[C@@H](CC(C)C)NC(=O)[C@H](Cc1ccc(O)cc1)NC(=O)[C@H](CO)NC(=O)[C@H](Cc1c[nH]c2ccccc12)NC(=O)[C@H](Cc1cnc[nH]1)NC(=O)[C@@H]1CCC(=O)N1 | – | – | inactive | 7.09 µM (active) |
| NCCOCCOCCNC(=O)Cc1ccc(Nc2nc(NCc3ccc(F)cc3)nc(NCC3CCCCC3)n2)cc1 | – | – | 2.31 µM (active) | 4.61 µM (active) |
| C=C1/C(=C/C=C2\CCC[C@]3(C)[C@@H]([C@H](C)/C=C/[C@H](O)C4CC4)CC[C@@H]23)C[C@@H](O)C[C@@H]1O | – | – | 0.0326 µM (active) | 0.731 µM (active) |
| CN(C)c1cc2c(Nc3ccc4c(cnn4Cc4ccccc4)c3)ncnc2cn1 | – | – | 8.2 µM (active) | 9.2 µM (active) |
| CNc1nc(NCc2ccc(NS(C)(=O)=O)cc2Cl)cc(-c2ccccn2)n1 | – | – | 20.6 µM (active) | 23.1 µM (active) |
| CC(C#N)C(C)O[C@@H]1O[C@H](CO)[C@@H](O)[C@H](O)[C@H]1O (stereo not given in full) | – | – | inactive | inactive |
| CC(C)[C@H]1CC[C@@]2(O)COC(=O)[C@H]2[C@@H]1/C=C(\CO)C(=O)O | – | – | inactive | inactive |
| CNS(=O)(=O)c1ccccc1Nc1nc(Nc2ccc(N3CCN(C)CC3)cc2OC)ncc1Cl | – | – | 0.0206 µM (active) | 0.0366 µM (active) |
| O=C(OC[C@H]1O[C@H](O[C@]2(CO)O[C@H](CO)[C@@H](O)[C@@H]2O)[C@H](O)[C@@H](O)[C@@H]1O)c1ccc(O)cc1 | – | – | inactive | inactive |
| CC1=C2C(=O)C=C(CO[C@@H]3O[C@H](CO)[C@@H](O)[C@H](O)[C@H]3O)[C@@H]2[C@H]2OC(=O)[C@H](C)[C@@H]2[C@@H](O)C1 | – | – | inactive | inactive |
| C[C@@H]1COCCN1c1cc(C2(S(C)(=O)=O)CC2)nc(-c2cccc3[nH]ccc23)n1 | – | – | 0.58 µM (active) | 0.366 µM (active) |
| C/C=C/C=C/C=C/C(=O)O[C@@H]1[C@@H](OC)C2=C(C(=O)N(C(CCC(=O)O)C(=O)O)C2)[C@@]2(C)CCCC(C)(C)[C@H]12 (stereo not given in full) | – | – | inactive | inactive |
| CCC(C)(O)C(O)C(=O)OCc1ccc(O[C@@H]2O[C@H](CO)[C@@H](O)[C@H](O)[C@H]2O)c(OC)c1 (stereo not given in full) | – | – | inactive | inactive |
